M1 ag parental – counter-screen for M1 agonists: effect in parental CHO-K1 cells; Fluo-8 calcium fluorescence; scaled to maximal ATP response, vehicle zero; activation, % at 3 µM; 0.48% of 360,000 active; in the data active means activation above about 15%;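 further: untransfected CHO-K1 host cells lacking M1 receptor as counterscreen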
CHO-K1 Ca PAM – counter-screen for M1 PAMs: effect in parental CHO-K1 cells | 0.02% of 360,000 active | ATP EC20, Fluo-8 calcium fluorescence; 0% at ATP EC20, 100% at ATP max | activation, % at 3 µM;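 active means activation above the run cutoff, the mean activation of all test compounds plus 3 SD, cut at about 40% in these data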;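 further: peak over basal fluorescence ratio in a 140 s read after ATP addition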
CHRM1 agonist – agonists of human M1 muscarinic receptor. CHO-K1 hM1, Fluo-8 calcium fluorescence, agonist mode; 0% DMSO, 100% acetylcholine EC100. activation, % at 3 µM. 0.33% of 360,000 active;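 active means activation above the run's mean compound activation plus 3 SD, cut at about 16% in these data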;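 further: peak over basal fluorescence ratio within a 140 s kinetic read after compound addition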
Target sequence (P11229 whole entry, looked up): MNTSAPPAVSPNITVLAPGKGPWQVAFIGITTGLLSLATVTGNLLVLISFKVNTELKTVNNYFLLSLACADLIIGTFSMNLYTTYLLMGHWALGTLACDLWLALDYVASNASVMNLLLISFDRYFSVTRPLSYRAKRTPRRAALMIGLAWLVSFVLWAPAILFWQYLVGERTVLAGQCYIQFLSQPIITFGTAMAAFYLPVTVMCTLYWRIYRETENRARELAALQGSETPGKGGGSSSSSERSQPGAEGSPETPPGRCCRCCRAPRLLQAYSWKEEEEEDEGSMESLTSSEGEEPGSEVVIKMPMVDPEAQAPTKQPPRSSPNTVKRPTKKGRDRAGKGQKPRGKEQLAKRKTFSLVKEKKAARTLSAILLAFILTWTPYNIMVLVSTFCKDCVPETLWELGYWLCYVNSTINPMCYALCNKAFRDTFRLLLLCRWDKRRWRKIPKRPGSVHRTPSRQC
CHRM1 PAM – positive allosteric modulators of human M1 muscarinic receptor; P11229; CHO-K1 hM1, Fluo-8 calcium fluorescence, ACh EC20; 0% = ACh EC20, 100% = maximal ACh; activation, % at 3 µM; 0.088% of 360,000 active; AID 588819; in the data active means activation above about 19%, passing the limit was not always enough
M1 antag – antagonists of human M1 muscarinic receptor; P11229; CHO-K1 hM1, Fluo-8 calcium fluorescence, ACh EC80 antagonist; inhibition, % at 3 µM; 1.3% of 360,000 active; AID 588852;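 active means percent inhibition above its own plate's cutoff, namely the mean of that plate's compound wells plus 3 SD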;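 further: peak over basal fluorescence ratio during 140 s after agonist addition; 0% = ACh EC80 plus DMSO and 100% = DMSO alone without agonist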
CHO-K1 Ca antag – nonselective inhibitor or artifact in parental CHO-K1 cells; ATP-induced calcium, Fluo-8 fluorescence; inhibition, % at 3 µM; 0.6% of 360,000 active; AID 602250;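 active means inhibition above a per-plate cutoff, the plate's mean sample inhibition plus 3 SD, cut at about 24% in these data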;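 further: 0% = DMSO plus EC80 ATP and 100% = DMSO alone without ATP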
An asterisk follows results filed as active. An excerpt weighted towards active compounds, which were near 2.4% of everything screened.

SMILES	M1 ag parental	CHO-K1 Ca PAM	CHRM1 agonist	CHRM1 PAM	M1 antag	CHO-K1 Ca antag
COc1ccc2c(c1)OC[C@H]1[C@H]2N2C(=O)c3cc(F)ccc3NC(=O)[C@@]2(C)[C@H]1c1ccccc1	0.9	12.3	-7.3	-30.5	82.9*	-24.0
N#Cc1ccccc1Sc1ccccc1C(=O)NCC(c1ccco1)N1CCCCC1 (stereo unspecified)	0.2	-5.6	-8.4	-21.9	29.7*	-20.0
Cn1c(=O)[nH]c(=O)c2c1nc(SCC(=O)O)n2CCc1ccccc1	-0.3	-1.3	0.2	12.3	-17.8	4.6
CC(Nc1nc(-c2cccnc2)nc2ccccc12)c1ccccc1 (stereo unspecified)	17.0*	13.0	-5.3	-3.8	-6.1	6.5
CCOc1cc(S(=O)(=O)NCc2cccs2)ccc1Cl	0.5	-1.1	-4.0	-11.9	-4.1	11.3
O=C(Nc1ccccc1N1CCOCC1)c1ccc(S(=O)(=O)NCc2ccco2)cc1	0.8	26.2	-4.0	7.0	-11.0	-21.5
Fc1ccc2[nH]c3c(N4CCc5ccccc5C4)ncnc3c2c1	14.1	-16.2	2.1	-15.3	41.0*	28.2*
c1ccc(CNc2ncnc3scc(-c4cccs4)c23)nc1	13.0	-2.8	0.5	-13.7	29.5*	12.8
COc1ccc(S(N)(=O)=O)cc1C(=O)OCCCOc1ccc(F)cc1	18.3*	2.0	-2.1	3.5	-1.1	10.8
CCCCCCNCc1ccc(Br)cc1	2.1	8.7	16.3*	-3.4	-10.8	3.9
Cc1ccc(C)c(SCC(=O)N(C)C2CCS(=O)(=O)C2)c1 (stereo unspecified)	0.4	14.8	-3.7	8.3	-8.7	-9.2
COc1ccc2ccccc2c1C=NN1CCCCC1	-0.3	-12.9	21.4*	-8.5	9.4	-0.3
Cc1ccc(S(=O)(=O)N/N=C/c2ccc(OC3CSC3)cc2)cc1	16.6*	11.2	29.3*	-4.4	37.0*	17.1
CCN1C/C(=C/c2ccc(OC)c(O)c2)C(=O)/C(=C/c2ccc(OC)c(O)c2)C1	0.2	-6.0	0.2	-1.4	13.8	-7.6
CC(C)(C)[C@]1(O)CCN2C[C@H]3c4ccccc4CCc4cccc(c43)[C@@H]2C1	2.2	40.7*	0.9	4.3	-32.2	-17.5
Cc1nc2ccc(NS(=O)(=O)c3ccc4c(c3)OCCO4)cc2s1	7.2	-0.7	2.8	-5.9	31.2*	22.8
CC(C)C[C@H]1CN=C(Nc2ccccc2)N1CCc1cccc(F)c1	85.4*	-23.2	62.8*	-38.7	57.4*	43.2*
COc1ccc([C@H]2CC(=O)C=C(c3ccc(F)cc3OCc3ccccc3)C2)cc1OC	2.4	1.1	-0.9	-15.0	50.5*	15.7
Nn1c(SCC(=O)Nc2nccs2)nnc1-c1cccnc1	0.0	-11.2	2.0	16.9	-3.1	-18.9
CSC1=NSC2=NC(=O)/C(=C/c3coc4ccccc4c3=O)C(=N)N12	45.4*	-2.9	78.0*	-23.5	55.8*	34.7*
Cc1cccc(C(=O)N2N=C(c3ccc(NS(C)(=O)=O)cc3)CC2c2cccs2)c1 (stereo unspecified)	2.3	9.7	-5.3	0.2	2.9	13.6
COc1cccc(OCCSc2nc(N)cc(N)n2)c1	0.2	-6.7	-1.0	-4.5	10.3	26.9*
O=C(c1ccco1)N1CCN(Cc2nc3ccc([N+](=O)[O-])cc3c(=O)n2-c2ccccc2F)CC1	5.0	-7.1	-1.4	-3.0	15.3	27.7*
O=S(=O)(c1ccc(Br)c2ccccc12)N1CCCC1	-0.3	-23.8	-1.9	10.7	-7.9	2.2
NCCCC[C@@H](C(=O)N1CCNCC1)n1cc([C@@H](N)CO)nn1	0.6	7.2	-3.0	2.2	-4.3	-18.6
SMILES	M1 ag parental	CHO-K1 Ca PAM	CHRM1 agonist	CHRM1 PAM	M1 antag	CHO-K1 Ca antag
O=C(NCCc1ccccc1)c1cc(-c2ccccc2)c(N2CCOCC2)s1	-0.2	1.5	8.9	10.8	-1.5	-12.8
COc1ccc(C(C)=O)cc1Cn1c(C)c(C(=O)NCc2cccc(C)c2)sc1=O	2.9	4.6	-8.5	0.8	-8.8	-3.8
CCN(CC(=O)NCc1cccs1)C(=O)c1ccc(-c2ccc(F)cc2)o1	1.6	23.7	-4.8	8.2	-4.4	-12.9
Cc1nnc(SCC(=O)Nc2ccc(S(N)(=O)=O)cc2)n(N)c1=O	1.1	20.1	0.9	9.7	-8.5	-11.9
CC(C)CC(=O)OC1C(N2CCOCC2)c2c(ccc(/C=C/C(=O)N3CCOCC3)c2O)OC1(C)C (stereo unspecified)	15.3*	14.0	-4.6	5.6	0.8	3.6
COc1ccccc1NC(=O)C1C2C=CC(C2)C1C(=O)NCc1cccnc1 (stereo unspecified)	-0.2	-8.8	-2.4	-7.3	18.2	25.6*
OCCC1CN(CC#Cc2ccccc2)CCN1C1CCCC1 (stereo unspecified)	0.2	3.5	-6.3	-0.7	4.5	-16.9
CC(=O)Nc1ccc(NS(=O)(=O)c2ccc(-c3cnc(C4CC4)o3)cc2)cc1	1.3	11.1	-3.4	-5.3	14.8	3.9
CC(=O)c1cccc(NC(=O)C2(C)Cc3c(-c4ccccc4)ccnc3O2)c1 (stereo unspecified)	3.0	20.8	-2.5	0.5	5.2	-9.8
O=[N+]([O-])c1ccc(S(=O)(=O)NCCc2cn3ccccc3n2)cc1	0.3	8.2	-0.9	28.1*	-27.4	-4.0
COc1ccc(NC(=O)c2ccc(COc3ccccc3Br)o2)c(OC)c1	0.8	36.3	-0.9	16.0	-14.3	-6.2
CCOc1ccccc1N(C(=O)Nc1cccc(Cl)c1)C1=NC(C)CS1 (stereo unspecified)	7.2	19.8	-9.8	6.9	-4.3	2.4
COc1ccc(CCC(=O)Nc2cc(S(=O)(=O)N3CCCCC3)ccc2N(C)C)cc1	1.1	8.9	-4.5	4.0	-1.6	-7.3
COc1ccc(N2CCN(C(=O)c3ccc4c(c3)CC(c3ccccc3)OC4=O)CC2)cc1 (stereo unspecified)	0.7	-0.2	-4.9	-8.2	4.1	-2.1
Cc1ccc([C@H]2C[C@@H](n3cc(COC(=O)c4ccccc4)nn3)[C@H](O)CN2C(=O)c2cccs2)cc1	1.1	6.7	5.2	12.7	-13.0	-3.8
COc1ccc(S(=O)(=O)N(C)C[C@@H]2OCc3cnnn3CCCC(=O)N([C@@H](C)CO)C[C@@H]2C)cc1	0.6	18.6	4.9	28.5*	-38.1	-6.0
OC[C@@H]1CN(Cc2ccco2)C[C@H](n2cnc3c(NC4CC4)ncnc32)O1	0.7	20.4	-1.3	10.2	-10.2	-6.6
Cc1noc(C)c1S(=O)(=O)N1CCN(c2ccc(Cl)cc2)CC1	0.5	12.8	-4.0	0.9	-5.3	-11.5
CCN(CC)S(=O)(=O)c1cccc(NC(=O)CNc2cccc(S(=O)(=O)N3CCOCC3)c2)c1	7.9	-16.1	-1.9	-7.6	33.4*	10.6
O=C1CC(c2ccc(F)cc2)Cc2nc(N3CCN(c4ccccc4)CC3)ncc21 (stereo unspecified)	1.0	-2.1	-2.8	-3.5	3.8	40.2*
CC1CC(C)CN(C(=O)/C(=C\c2ccccc2)c2ccccc2)C1 (stereo unspecified)	0.1	9.1	-9.5	3.8	-5.8	-0.2

From PubChem
